EWS-Fli block: EWS/Fli transcriptional activity inhibition; A673 NR0B1-luciferase reporter, viability-normalised; inhibition, % at 12.6 µM; actives 0.67% (n = 350,000); AID 651661;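 active = mean inhibition of at least 50% after viability correction, with every replicate also passing that limit; inconclusive = mean reaches 50% but only one of two replicates passes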;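 also: firefly luciferase signal divided by Alamar Blue viability fluorescence both relative to DMSO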
PGC1a acetyl inh: modulators of PGC1a acetylation; U2OS PGC1a acetylation, AlphaScreen anti-acetyl-lysine; with virally co-expressed GCN5 acetyltransferase; inhibition, % at 15.6 µM; actives 0.17% (n = 350,000); AID 651687;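 active = every replicate shows inhibition of at least 40%; inconclusive = mean inhibition at least 40% but some replicate below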;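 also: 0% = neutral control wells and 100% = positive control wells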
PAX8 inh HTS: lowers PAX8-driven luciferase in RMG-I cells; RMG-I TPO-luciferase reporter, SteadyGlo, 24 h; inhibition, % at 12.6 µM; actives 1.2% (n = 360,000); AID 652154;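 active = mean replicate inhibition at least 60% with every replicate also reaching 60%; inconclusive = only one of the two criteria is met; inactive = mean below 60% and not all replicates reaching 60%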;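 also: luciferase light reporting Pax8 driven TPO promoter activity; plate controls were median of neutral control wells for no effect and mitoxantrone controls for full effect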
HIV Env fusion: blocks HIV Env-driven cell-cell fusion | HeLa-JRFL Env/CEM21 cell fusion, luciferase | inhibition, % at 12.3 µM | actives 1.1% (n = 360,000);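 active = mean replicate inhibition score of at least 50 and every replicate individually at or above 50; inconclusive = only one of the two criteria met; inactive = mean below 50 and not all replicates reaching 50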;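 also: 0% = plate neutral controls and 100% = maraviroc near 300 nM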
GSIS activator: primary screen for activators of insulin secretion dependent on glucose, INS-1E cells, GLuc reporter luminescence; INS-1E GLuc reporter insulin secretion, 2-3 h; activation, % at 16.6 µM; AID 743287; actives 0.61% (n = 370,000);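 active = lowest replicate activation of at least 40%, so every replicate reaches that level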;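 also: 0% = median of neutral control wells and 100% = median of IBMX positive control wells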
F508del corr: CFTR F508del correction in bronchial cells; CFBE cells, YFP halide quenching; stimulated with forskolin plus potentiator P3; % fluorescence drop versus neutral controls; activity (quench increase), % at 7.58 µM; actives 0.36% (n = 350,000);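 active = mean added fluorescence quench of at least 8% versus neutral control, with both replicates also reaching 8%; inconclusive = only one of the mean or replicate conditions met; inactive = mean below 8% and not both replicates reaching 8%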;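 also: cells transiently co-express mutant CFTR-F508del with the halide-sensitive YFP; corrector assay measuring rescue of mutant channel to the surface after 24 h compound exposure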
* = called active by the depositor; [ ] = remark or other dose. Rows were chosen to be rich in hits. Some 2.7% of all compounds tested hit in one or more screens of this group.

`CC(C)NC(=O)Nc1ccc2c(c1)C(=O)N([C@H](C)CO)C[C@@H](C)[C@H](CN(C)Cc1ccc(Cl)c(Cl)c1)OCCCC[C@@H](C)O2` gave EWS-Fli block 5, PGC1a acetyl inh -15, PAX8 inh HTS 48, HIV Env fusion 8[16.7 µM], GSIS activator -21 and F508del corr -3.
For C[C@@H]1CN([C@@H](C)CO)C(=O)c2cc(C#CC(C)(C)O)cnc2O[C@@H]1CN(C)Cc1cncnc1 the results were EWS-Fli block 1, PGC1a acetyl inh 11, HIV Env fusion -18[16.7 µM], GSIS activator 1 and F508del corr 2.
`Clc1ccc(-c2cn(-c3ccccc3)c3[n+]2CCS3)cc1` gave EWS-Fli block 8, PGC1a acetyl inh -13, PAX8 inh HTS 10, HIV Env fusion 6, GSIS activator -37 and F508del corr -2.
`C[C@@H]1CN([C@H](C)CO)C(=O)c2cccc(NS(=O)(=O)c3ccc(F)cc3)c2O[C@@H]1CN(C)Cc1ccc(Cl)c(Cl)c1` gave EWS-Fli block 5, PGC1a acetyl inh -21, GSIS activator -24 and F508del corr 5.
CC/C(=C\C1CCCCC1)C(NP(=O)(c1ccccc1)c1ccccc1)c1ccccc1 (stereo not given) was read as EWS-Fli block 28, PGC1a acetyl inh -5, PAX8 inh HTS -1, HIV Env fusion 107*, GSIS activator 72 and F508del corr -1.
`COc1ccc(S(=O)(=O)N(C)C[C@@H]2Oc3ccc(NC(=O)Cn4cnnn4)cc3CC(=O)N([C@H](C)CO)C[C@@H]2C)cc1` gave EWS-Fli block 5, PGC1a acetyl inh 3, HIV Env fusion 90*[16.7 µM], GSIS activator -1 and F508del corr 0.
For CO[C@@H]1CN(C)C(=O)c2ccc(NS(=O)(=O)c3cn(C)cn3)cc2OC[C@H](C)NC[C@@H]1C the results were EWS-Fli block 9, PGC1a acetyl inh 36, PAX8 inh HTS 2, HIV Env fusion -41[16.7 µM], GSIS activator 10 and F508del corr 2.
COc1ccc(C#Cc2ccc([C@@H]3[C@H]4CN(C(=O)Nc5cccc(F)c5)CCCCN4[C@H]3CO)cc2)cc1 was read as EWS-Fli block 15, PGC1a acetyl inh -12, PAX8 inh HTS 15, GSIS activator 14 and F508del corr -1.
For Cc1cc(NC(=O)CSCC(=O)N(c2ccc(F)cc2)C(C(=O)NC2CCCCC2)c2ccc(O)c(O)c2)no1 (stereo not given) the results were PAX8 inh HTS 9, HIV Env fusion inconclusive and GSIS activator -29.
CC(C)C(NC(=O)CSCc1ccc([N+](=O)[O-])cc1)C(C)C was read as EWS-Fli block 78*, PAX8 inh HTS -2, HIV Env fusion -18 and GSIS activator -37.
`COc1cccc(-n2c(=O)c3ccccc3n(CC(=O)NCC3CCCO3)c2=O)c1` (stereo not given) gave EWS-Fli block -4, PAX8 inh HTS -2, HIV Env fusion 2, GSIS activator 75* and F508del corr 0.
COc1ccc(S(=O)(=O)N(C)C[C@H]2Oc3c(NC(=O)NC(C)C)cccc3C(=O)N([C@@H](C)CO)C[C@@H]2C)cc1 was read as EWS-Fli block -3, PGC1a acetyl inh 4, HIV Env fusion -8[16.7 µM], GSIS activator 1 and F508del corr -4.
`O=C(OCc1nnc(-c2ccccc2)o1)C1=COCCO1` gave PGC1a acetyl inh 61* and GSIS activator 5.
For C[C@H]1CN([C@@H](C)CO)C(=O)c2cccc(NC(=O)C3CC3)c2O[C@H]1CN(C)S(=O)(=O)c1cn(C)cn1 the results were EWS-Fli block 1, PGC1a acetyl inh 9, PAX8 inh HTS -1, HIV Env fusion -9[16.7 µM], GSIS activator 7 and F508del corr -2.
`O=C(c1cnccn1)N1CC(=O)N2[C@H](CO)[C@@H](c3ccc(-c4cccc(F)c4)cc3)[C@@H]2C1` gave EWS-Fli block 3, PGC1a acetyl inh 5, PAX8 inh HTS 12, GSIS activator -11 and F508del corr 2.
`C[C@@H]1CCCCO[C@H](CN(C)Cc2ccc(C(F)(F)F)cc2)[C@@H](C)CN([C@@H](C)CO)C(=O)c2cc(NC(=O)c3ccccc3)ccc2O1` gave EWS-Fli block 16, PGC1a acetyl inh 3, PAX8 inh HTS 91*, HIV Env fusion 14[16.7 µM], GSIS activator -8 and F508del corr 2.
`C[C@@H]1CN([C@H](C)CO)C(=O)Cc2cc(NC(=O)CCCCCC(=O)Nc3ccccc3N)ccc2O[C@H]1CN(C)Cc1ccc(C(F)(F)F)cc1` gave EWS-Fli block 18, PGC1a acetyl inh 3, PAX8 inh HTS 21, HIV Env fusion 38[16.7 µM], GSIS activator -4 and F508del corr 0.
Screening C[C@H](CO)N1C[C@H](C)[C@H](CN(C)Cc2ccccc2)OCCCC[C@H](C)Oc2ccc(NC(=O)Nc3ccc4c(c3)OCO4)cc2C1=O returned EWS-Fli block 5, PGC1a acetyl inh 24, PAX8 inh HTS 3, HIV Env fusion 58*[16.7 µM], GSIS activator -28 and F508del corr -4.
Screening COc1ccc(S(=O)(=O)N(C)C[C@@H]2Oc3ccc(NC(=O)Cn4cnnn4)cc3C(=O)N([C@H](C)CO)C[C@H]2C)cc1 returned EWS-Fli block 7, PGC1a acetyl inh -5, HIV Env fusion 18[16.7 µM], GSIS activator 11 and F508del corr 2.
CN(C)CCOc1ccc(/C(=C(/CCCl)c2ccccc2)c2ccccc2)cc1 was read as EWS-Fli block 23, PGC1a acetyl inh -109, PAX8 inh HTS -2, GSIS activator 104* and F508del corr 3.
Screening COc1cccc(N2CCN(C(=O)c3ccc(CS(=O)c4ccc(C)cc4)o3)CC2)c1 (stereo not given) returned EWS-Fli block 49, PGC1a acetyl inh -25, PAX8 inh HTS 66*, HIV Env fusion -45, GSIS activator -8 and F508del corr 9.6*.
`C=CCNC(=S)N(C)[C@H]1C[C@H]2c3[nH]c4c(-c5ccccc5)cccc4c3CCN2C(=O)[C@H]1[C@H](C)O` gave EWS-Fli block -2, PAX8 inh HTS -4, HIV Env fusion -30, GSIS activator 2 and F508del corr -2.
Cc1ccc(S(=O)(=O)N(C)C[C@@H]2Oc3ccc(NS(=O)(=O)c4c(C)noc4C)cc3CC(=O)N([C@H](C)CO)C[C@@H]2C)cc1 was read as EWS-Fli block 5, PGC1a acetyl inh -5, PAX8 inh HTS 4, HIV Env fusion 62*[16.7 µM], GSIS activator -16 and F508del corr 3.
For C[C@H](NC(=O)C[C@H]1C[C@H]2c3cc(NC(=O)NC4CCCCC4)ccc3O[C@H]2[C@H](CO)O1)c1ccccc1 the results were EWS-Fli block 35, PGC1a acetyl inh 3, PAX8 inh HTS -7, HIV Env fusion 4[16.7 µM], GSIS activator 13 and F508del corr -1.
C=C1C(=O)[C@@]23[C@H](O)C[C@@H]4C(C)(C)CC[C@H](O)[C@]4(C)[C@@H]2C[C@H](O)[C@@H]1[C@H]3O was read as EWS-Fli block 1, PAX8 inh HTS 97*, HIV Env fusion 31, GSIS activator 77 and F508del corr -7.
Screening O=S(=O)(Nc1ccc(F)cc1Cl)c1ccc(-c2cnc(C3CC3)o2)cc1 returned EWS-Fli block 57*, PGC1a acetyl inh 4, PAX8 inh HTS 28, HIV Env fusion -208 and F508del corr 14*.
